Assay outcomes (PubChem BioAssay)
TEAD-YAP inh: TEAD-YAP interaction inhibition; HEK-TIYL cells, TEAD-Gal4/YAP UAS-luciferase luminescence; inhibition, % at 9.12 µM; 640,000 tested, 1.4% active; in the data active = inhibition above about 32%
GPR151 ag: activators of human GPR151 | Q8TDV0 | PathHunter beta-arrestin GPR151 cells, luminescence | activation, % at 11.2 µM | 650,000 tested, 1% active | AID 1508602; in the data active = activation above about 4.9%
Target sequence (Q8TDV0 whole entry, looked up): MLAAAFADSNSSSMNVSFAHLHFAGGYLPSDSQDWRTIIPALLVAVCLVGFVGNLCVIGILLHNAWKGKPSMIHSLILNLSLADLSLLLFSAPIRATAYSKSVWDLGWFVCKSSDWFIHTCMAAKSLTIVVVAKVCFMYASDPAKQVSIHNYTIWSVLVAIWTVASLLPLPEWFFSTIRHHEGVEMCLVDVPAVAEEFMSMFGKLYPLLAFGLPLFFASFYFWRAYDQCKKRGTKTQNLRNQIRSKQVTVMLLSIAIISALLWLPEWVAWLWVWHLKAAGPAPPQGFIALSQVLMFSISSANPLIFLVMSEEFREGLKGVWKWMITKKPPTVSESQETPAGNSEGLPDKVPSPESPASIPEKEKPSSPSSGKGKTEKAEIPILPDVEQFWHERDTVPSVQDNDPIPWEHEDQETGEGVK
MITF primary: human MITF inhibition, primary screen | AlphaScreen MITF homodimerization, bead proximity signal | 650,000 tested, 0.91% active | AID 1259374 | inhibition, % at 2.6 µM | O75030; in the data active = inhibition above about 50%
FBW7 activator: human FBW7 E3 ligase activation, primary screen | normalized activity (activation), % at 26.1 µM | 650,000 tested, 0.13% active | AlphaScreen FBW7–phospho-cyclin E peptide binding, activator screen; in the data active = normalized activity above about 1.9%;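 note: purified mutant Fbw7 with reduced substrate affinity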
GPR151 conf act: human GPR151 activation, confirmation screen; 6,700 tested, under 10 active; activation, % at 11.2 µM; shares compounds with GPR151 ag; GPR151 PathHunter beta-arrestin cells, luminescence, 90 min; % of EA-reagent control over plate median; AID 1508609;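 active = mean percent activation across replicates above the confirmation screen cutoff of 4.91%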
GPR119 counter: activates human GPR119 in a GPR151 counter-screen; activation, % at 11.2 µM; shares compounds with GPR151 ag; GPR119 PathHunter beta-arrestin cells, luminescence, 90 min; 0 = compound-well median, 100 = enzyme-acceptor control; 6,700 tested, 0.3% active;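 active = mean percent activation in the counterscreen above 29.09%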;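 note: counterscreen on off-target GPR119 to flag nonselective hits from the GPR151 activator screen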
Each line names hits and unclear results; the compound was inactive in the other large screens (follow-up assays come after a bar, where shown); ! = a repeat was not active. Rows were chosen to be rich in hits. Some 3.4% of all compounds tested hit in one or more screens of this group.

O=c1oc2ccccc2c(O)c1C(c1ccc2c(c1)OCO2)c1c(O)c2ccccc2oc1=O	GPR151 ag 15 | GPR151 conf act inactive | GPR119 counter inactive
COc1ccc(CN2CCNCC2)cc1Br	none
O=C(Cc1ccc(Cl)cc1)N1CCN(Cc2ccccc2)CC1	none
O=C1NC(=S)NC(=O)C1=Cc1ccc(I)o1	GPR151 ag 5.7, MITF primary 63 | GPR151 conf act inactive | GPR119 counter inactive
Cc1cc2oc(=O)c3c(c2c(O)c1CN1CCN(C)CC1)CCCC3	GPR151 ag 9.3 | GPR151 conf act inactive | GPR119 counter inactive
O=c1c(-c2ccccc2)coc2c(CN3CCCCC3)c(O)ccc12	GPR151 ag 5.1 | GPR151 conf act inactive | GPR119 counter inactive
OC1/C(=C/c2cccc(OCc3ccccc3)c2)N2CCC1CC2 (stereo unspecified)	GPR151 ag 5.9 | GPR151 conf act inactive | GPR119 counter inactive
COc1cc(C2C([N+](=O)[O-])=C(N)Oc3c2c(=O)oc2ccccc32)ccc1O (stereo unspecified)	GPR151 ag 5.7 | GPR151 conf act inactive | GPR119 counter inactive
Cc1nc(SCc2ccccc2)[nH]c(=O)c1CC(=O)N1CCN(Cc2ccccc2)CC1	GPR151 ag 6.2 | GPR151 conf act inactive | GPR119 counter inactive
Cc1csc(NC(=O)c2cccn(Cc3ccc(Cl)cc3)c2=O)n1	GPR151 ag 4.9 | GPR151 conf act inactive | GPR119 counter inactive
CC(C)(C)c1cc(C=C(C#N)C#N)cc(C(C)(C)C)c1O	TEAD-YAP inh 91, GPR151 ag 6.4 | GPR151 conf act inactive | GPR119 counter inactive
CN1CCN(Cc2cccc(F)c2)CC1	none
CN1C(=O)C(=Cc2ccc(-c3ccc(O)c(C(=O)O)c3)o2)C(=O)N(C)C1=O	none
CC(=O)c1ccc(N2CCN(Cc3cccc(C)c3)CC2)cc1	none
CC(C)N1CCN(Cc2ccc(Br)cc2)CC1	none
CCN(CC)c1ccc(/C=C\[N+](=O)[O-])c(C)c1	GPR151 ag 6.7 | GPR151 conf act inactive | GPR119 counter inactive
O=C(Nc1ccccc1O)c1ccc(Cl)c(S(=O)(=O)N2CCCCCC2)c1	none
Cc1ccn2c(CNC(C)Cc3cccnc3)c(C(=O)N3CCCCCC3)nc2c1 (stereo unspecified)	none
CCOC(=O)c1c(CN2CCC(C(=O)OCC)(c3ccccc3)CC2)oc2cc(Br)c(OC)cc12	none
N#Cc1c(Cl)c(Cl)nc(N2CCCNCC2)c1Cl	GPR151 ag 6.1 | GPR151 conf act inactive | GPR119 counter inactive
O=C1c2ccccc2-c2c(S(=O)(=O)O)c(=O)[nH]c3cccc1c23 (tested in a mixture with another compound)	none
CCCN1CCC[C@@H]2Cc3[nH]ncc3C[C@H]21	GPR151 ag 7.8! | GPR151 conf act inactive | GPR119 counter inactive
CC(=O)c1ccc(N2CCN(Cc3ccc(F)c(F)c3)CC2)cc1	none
Cc1nn(Cc2ccccc2)c(C)c1C=O	GPR151 ag 5.1 | GPR151 conf act inactive | GPR119 counter inactive
COc1cccc([C@H](C)NC(=O)c2cn(CCN3CCCC3)c3cc(-c4cn[nH]c4)ccc23)c1	GPR151 ag 11 | GPR151 conf act inactive | GPR119 counter inactive
CCc1c(C)nc(N)nc1N1N=C1SCC(N)=O	GPR151 ag 9.5 | GPR151 conf act inactive | GPR119 counter inactive
CC(C)P(=O)(Nc1ccccc1)C(C)C	GPR151 ag 8.0 | GPR151 conf act inactive | GPR119 counter inactive
COc1ccc2oc3c(c2c1)NC(=O)CN=C3c1ccccc1	GPR151 ag 6.9 | GPR151 conf act inactive | GPR119 counter inactive
CCCC[N+]12CCC(CC1)C(C(=O)c1cccs1)C2 (stereo unspecified)	GPR151 ag 5.8 | GPR151 conf act inactive | GPR119 counter inactive
C=C[C@H]1CN2CC[C@H]1C[C@H]2[C@H](O)c1ccnc2ccccc12	GPR151 ag 5.4! | GPR151 conf act inactive | GPR119 counter inactive
S=P(N1CC1)(N1CC1)N1CCN=C1C(Cl)(Cl)Cl	none
COc1ccc(CNCCc2ccc3c(c2)OCO3)cc1C	none
C[C@@H]1O[C@@H](O[C@H]2C[C@@H](O)[C@]3(CO)[C@H]4[C@H](O)C[C@]5(C)[C@@H](C6=CC(=O)OC6)CC[C@]5(O)[C@@H]4CC[C@]3(O)C2)[C@H](O)[C@H](O)[C@H]1O	TEAD-YAP inh 103, GPR151 ag 5.7! | GPR151 conf act inactive | GPR119 counter 128
COc1cccc(CN2CCN(C)CC2)c1OC	none
C=CCN1C(=O)/C(=C/c2ccc(Cl)cc2Cl)C(=O)NC1=S	GPR151 ag 9.1 | GPR151 conf act inactive | GPR119 counter inactive
C1=C(c2ccccc2)Nc2nonc2N=C1c1ccccc1	none
CCC(C)N1CCN(Cc2cccc(Cl)c2)CC1 (stereo unspecified)	none
COc1cccc(CNC(=O)c2cn(Cc3ccccc3)c3cc(-c4cn[nH]c4)ccc23)c1	none
CC(Cc1cccc(C(F)(F)F)c1)NCCCc1ccccc1 (stereo unspecified)	GPR151 ag 9.1 (no result: TEAD-YAP inh) | GPR151 conf act inactive | GPR119 counter inactive
COc1cc2c(cc1O)[C@@H]1Cc3ccc(OC)c(O)c3CN1CC2	TEAD-YAP inh 44, GPR151 ag 6.0 | GPR151 conf act inactive | GPR119 counter inactive
COc1cc(OC)c(OC)cc1CNCCc1ccc(Cl)cc1	none
N/C(=N\[N+](=O)[O-])N/N=C\c1ccc(-c2ccccc2C(=O)O)o1	none
